A number with no mark means an inactive call.
Each molecule was assayed on Toxoplasma gondii RH 2F1 tachyzoites (intracellular in HFF) (assay: parasite survival relative to DMSO control; higher = less antiparasitic activity, active = 20 or less). Details: 1 µM; 72 h.
How it was run: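 Parasite survival was taken as the CPRG signal relative to DMSO-treated infected wells, given as a percentage. To obtain it, HFF cells (5 × 10^3 cells/well, 96-well plates) were infected for 3 h in D2 medium with 5 × 10^3 β-galactosidase-expressing Toxoplasma gondii RH-2F1 tachyzoites, then exposed to compound at 1 μM for 72 h at 37°C in 5% CO2. Absorbance at 570 nm was measured 30 min after CPRG was added to lysed cells, and 2 or more biological replicates were run.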

Row | SMILES | parasite survival
1 | CCc1cc(O)c(Oc2cccnc2N)cc1F | 44.6%
2 | Nc1nc(-c2ccccc2)nc2[nH]nc(Nc3ccc(C(F)(F)F)cc3)c12 | 35.1%
3 | Cc1cc(CCOc2c(C)cc(-c3nnn(C)n3)cc2C)on1 | 65.1%
4 | O=C(CCc1ccc2c(c1)OCO2)NCc1ccc(-c2ccccc2F)cc1 | 54.9%
5 | NC(=O)c1ccccc1NC(=O)c1ccc(C(=O)Nc2ccccc2C(N)=O)cc1 | 39.5%
6 | Nc1c(C(=O)NCc2ccco2)c2nc3ccccc3nc2n1CCN1CCCCC1 | 37%
7 | NC1C2CC3CC(C2)CC1C3 (centres undefined) | 68.3%
8 | CC1(C)Cc2c(C#N)c(SCCc3ccccc3)nc(N3CCOCC3)c2CO1 | 39.6%
9 | O=C(CCCC(F)(F)F)N1CCC(c2nc(-c3nccs3)no2)CC1 | 68%
10 | O=C(Nc1ccc(F)cc1)c1nn(-c2ccccc2)c(=O)cc1Cl | 42.6%
11 | N[C@H]1CCC[C@H]1C(=O)O | 78.4%
12 | CC(Cc1ccccc1)C(=O)Nc1ccc(Cl)cc1C(=O)O (centres undefined) | 42%
13 | O=C(Nc1ccc(-c2ccccc2)cc1)C1=C(O)C(Cc2ccccc2)OC1=O (centres undefined) | 54.1%
14 | Nc1nc(C(F)(F)F)cc2c1[nH]c(=O)n2Cc1ccccc1 | 49.1%
15 | CC(C)c1cc2c(cc1S(=O)(=O)O)[C@@]1(C)CCC[C@@](C)(C(=O)O)[C@@H]1CC2 | 74.6%
16 | O=c1cc(NCCCN[C@@H]2CCOc3c(Br)cc(Br)cc32)[nH]c2ccsc12 | 30.7%
17 | COc1cc(Cc2cnc(N)nc2N)cc(OC)c1OC | 52.6%
18 | O=C1NC(=O)C(Br)=C1Br | 35.2%
19 | C/C(=N\NC(=O)C1CC1c1ccccc1)c1ccc(NC(=O)c2ccco2)cc1 (centres undefined) | 47.3%
20 | O=C(NCc1ncc(C(F)(F)F)cc1Cl)c1c(Cl)cccc1Cl | 45.4%

Row | SMILES | parasite survival
21 | Fc1cccc(Cl)c1C1CC(c2ccc(Cl)cc2)Nc2nnnn21 (centres undefined) | 79.9%
22 | CCO/N=C/c1ccc(OCCCCN2CCN(c3ccncc3)C2=O)cc1 | 47.7%
23 | Cc1ccc(NC(=O)c2cc(Cl)ccc2O)cc1 | 42.3%
24 | COc1ccc(CNC(=O)C2CCN([C@H](C)c3cccc4ccccc34)CC2)cc1 | 52%
25 | Cc1cc(-c2ccccc2)c(C(=O)C(=O)Nc2ccc(N3CCN(c4ncc(F)cn4)CC3)cc2)n1C | 9.71% (active)
26 | COC(=O)Nc1nc2cc([S+]([O-])c3ccccc3)ccc2[nH]1 (centres undefined) | 59.2%
27 | COc1ccc2c(c1OC)C(=O)OC2C1c2c(cc3c(c2OC)OCO3)CCN1C (centres undefined) | 68.3%
28 | CCNC(=O)Nc1cc2c(-c3ccnc(C)c3)ccc(CNC(=O)OC)c2cn1 | 31.9%
29 | Cc1onc(-c2ccccc2)c1-c1ccc(S(N)(=O)=O)cc1 | 74%
30 | COc1cc2c(O)c3c(c(-c4ccc5c(c4)OCO5)c2cc1OC)C(=O)OC3 | 46.1%
31 | CC(C)c1ccc(COc2cccc(-c3cc([S+](C)[O-])c(C#N)c(=O)[nH]3)c2)cc1 (centres undefined) | 13.2% (active)
32 | Nc1cc(N)c2nc(-c3ccccc3)c(Nc3ccc(F)cc3)nc2c1 | 7.94% (active)
33 | CCCCC(CC)CNC(=N)NC(=N)NCCCCCCNC(=N)NC(=N)NCC(CC)CCCC (centres undefined) | 3.8% (active)
34 | CCCCc1ccc(S(=O)(=O)Nc2cc(C)on2)cc1 | 39.1%
35 | O=C1C=C(c2ccccc2)S(=O)(=O)c2ccccc21 | 44.4%
36 | C=C[C@]1(C)C[C@@H](OC(=O)CS[C@@H]2C[C@H]3CC[C@@H](C2)N3C)[C@]2(C)[C@H](C)CC[C@]3(CCC(=O)[C@H]32)[C@@H](C)[C@@H]1O | 18.1% (active)
37 | O=c1oc2ccc(Br)cc2cc1CSc1ncc[nH]1 | 63.6%
38 | Nc1nc(=O)[nH]cc1F | 51.9%
39 | O=C(Nc1nnc(-c2ccc(Cl)cc2)o1)c1nc2ccccc2s1 | 62.5%

From the supplement of paper PMC10941209
